PubChem BioAssay AID651821 (The Scripps Research Institute Molecular Screening Center, 2012)
Several values for one entry are separate records, joined by “and”; a condition that tells them apart may be missing. Equal entries are not always repeated. Among all 370,000 compounds or so, about 4,700 (1.3%) were called active.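 Rule for the calls: active = inhibition above the plate cutoff, the mean of all test compounds on that plate plus 3 SD (cut at about 35% in these data); inactive = the rest.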 The full list was thinned out, with actives kept by preference. Where a structure was tested more than once in an assay, its records may differ in their call.

Assay: binders of r(CAG) RNA repeats, primary screen, biochemical, fluorescence (AID 651821);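 note: 0% = DMSO alone and 100% = 100 µM mitoxantrone as full dye displacement; higher means more dye released from RNA so lower well fluorescence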
Conditions: r(CAG) RNA repeat, TO-PRO-1 dye displacement fluorescence; at 3 µM; stronger effect = higher value

With `CC1CCN(c2ccc(C(=O)O)cc2NS(=O)(=O)c2ccc(Br)s2)CC1` as the compound, how does the inhibition read?
Its inhibition is 33% (inactive).

Which inhibition does the source give for `C/C(CC(=O)Nc1cccc(C(F)(F)F)c1)=N\NC(=O)C(=O)NCC(C)C` here?
Its inhibition is -2.81% (inactive).

Which inhibition does the source give for `CCCNC(=O)C1(C)CCN1C(=O)Cc1ccc(-c2ccccc2)cc1` (stereo not drawn) here?
Its inhibition is 0.2% (inactive).

With `O=C(NC1CCCCC1)C(c1cc2ccccc2o1)n1c(=O)c(-c2ccco2)nc2ccccc21` (stereo not drawn) as the compound, how does the inhibition read?
Its inhibition is 24.4% (inactive).

With `N#Cc1c(-c2cccs2)nc(SCC(=O)c2ccc(Br)cc2)[nH]c1=O` as the compound, how does the inhibition read?
The inhibition was 76% (active).

For `CN(CCc1ccccc1)C(=O)Cn1nc(-c2ccccc2)ccc1=O`, which inhibition is on record?
The inhibition was -2.33% (inactive).

For `O=C(Nn1c(SCc2ccc([N+](=O)[O-])cc2)nc2ccccc2c1=O)c1ccc(F)cc1`, which inhibition is on record?
The inhibition was 25.7% (inactive).

With `Cc1[nH]c2ccccc2c1CC(=O)Nc1ccc(Nc2cccnc2)c(-c2cccc(Cl)c2)c1` as the compound, how does the inhibition read?
Its inhibition is 14.1% (inactive).

With `COc1ccc(C(=O)c2c(C)oc3cc([N+](=O)[O-])c(O)c([N+](=O)[O-])c23)cc1` as the compound, how does the inhibition read?
Its inhibition is 24.7% (inactive).

Which inhibition does the source give for `COCCN(Cc1ccccc1)C(=O)Cc1ccc(S(=O)(=O)N2CCOCC2)s1` here?
Its inhibition is 0.74% (inactive).

With `Cc1ccc(NC(=O)CSc2nn3c(=O)c(C)nnc3s2)cc1Cl` as the compound, how does the inhibition read?
Its inhibition is 2.36% (inactive).

Which inhibition does the source give for `Cn1c(CNc2nc(-c3ccccc3)cs2)nnc1SCC(=O)c1ccccc1` here?
Its inhibition is 8.83% (inactive).

For `COC(=O)c1ccccc1-n1cc(COC(=O)NCCc2ccccc2)nn1`, which inhibition is on record?
The inhibition was 1.18% (inactive).

Which inhibition does the source give for `CCN1C(=O)[C@@H]2[C@@H]3CN(S(=O)(=O)c4ccccc4C)[C@@H](c4ccc(Cl)cc4)[C@@H]3C(=O)C[C@@H]2C1=O` here?
Its inhibition is 8.04% (inactive).

For `CSc1nsc(NC(=O)Nc2ccccc2)n1`, which inhibition is on record?
Its inhibition is 38.9% (active).

With `O=C(NCc1ccccc1)[C@@H]1CCCN1C(=O)[C@H]1CCCN1C(=O)c1cccc(Cl)c1` as the compound, how does the inhibition read?
The inhibition was -1.13% (inactive).

With `Cc1ccc(Cn2c(SCC(=O)N/N=C/c3ccccc3OCC(=O)O)nc3ccccc32)cc1` as the compound, how does the inhibition read?
The inhibition was 50% (active).

With `O=C(Nc1ccc2c(c1)CCC2)c1cccc(S(=O)(=O)Nc2ccccc2Cl)c1` as the compound, how does the inhibition read?
The inhibition was 57.2% (active).

Which inhibition does the source give for `CC(NCc1ccco1)C(=O)N1CCCCC1` (stereo not drawn) here?
The inhibition was 2.88% (inactive).

With `CCCCCCC(=O)Nc1nc(C)c(-c2csc(Nc3cc(Cl)ccc3OC)n2)s1` as the compound, how does the inhibition read?
Its inhibition is 41.8% (active).

With `O=C(NNC(=S)NCCCN1CCOCC1)c1ccncc1` as the compound, how does the inhibition read?
Its inhibition is -0.42% (inactive).

For `O=C(Nc1cccc(F)c1)c1coc(=O)c(Br)c1`, which inhibition is on record?
The inhibition was 1.62% (inactive).

For `Cc1ccc(C(C)C)c(OCCSc2nc3ccccc3n2CC(=O)O)c1`, which inhibition is on record?
Its inhibition is 40.7% (active).

For `C[C@H](O)[C@@H]1CN2CCc3ccc(-c4ccc5c(c4)OCO5)cc3[C@@H]2C[C@@H]1N(C)C(=O)C1CCCCC1`, which inhibition is on record?
The inhibition was 6.89% (inactive).

For `COc1ccc(C(=O)CSc2nnc(-c3cnccn3)n2-c2ccc(C)cc2)cc1`, which inhibition is on record?
The inhibition was 4.26% (inactive).

With `O=[N+]([O-])c1cc(Br)c(O)c(/C=N/Nc2nc3ccccc3s2)c1` as the compound, how does the inhibition read?
The inhibition was 64.1% (active).

For `O=C(Nc1ccc(Br)cc1)OCCN1C(=O)CCC12CCC(c1ccccc1)CC2` (stereo not drawn), which inhibition is on record?
The inhibition was 5.9% (inactive).

With `Cc1ccc(N)cc1CN1CCN(c2ncc(Cc3ccccc3)cn2)CC1` as the compound, how does the inhibition read?
Its inhibition is 3.17% (inactive).

For `CCN1CCN(C(=O)N[C@@H](C(=O)N[C@@H]2C(=O)N3C(C(=O)O)=C(CSc4nnnn4C)CS[C@H]23)c2ccc(O)cc2)C(=O)C1=O`, which inhibition is on record?
The inhibition was 8.44% (inactive).

For `Cc1noc(C)c1C(=O)N1CCC1(C)C(=O)NS(=O)(=O)c1ccc(C#N)cc1` (stereo not drawn), which inhibition is on record?
Its inhibition is 0.97% (inactive).

For `CC(C)c1ccc(CC(=O)N2CCC2(C)C(=O)NS(=O)(=O)c2ccc(C(C)(C)C)cc2)cc1` (stereo not drawn), which inhibition is on record?
The inhibition was 71% (active).

With `CCn1c(SCC(C)=O)nc2sc3c(c2c1=O)CCCC3` as the compound, how does the inhibition read?
The inhibition was 4.43% (inactive).

With `COCCNc1cc(NCCOC)c([N+](=O)[O-])cc1[N+](=O)[O-]` as the compound, how does the inhibition read?
Its inhibition is 1.02% (inactive).

Which inhibition does the source give for `Cc1ccc(Cn2cc(CN3[C@@H](CC(C)C)COc4ccc(Cl)cc4S3(=O)=O)nn2)cc1` here?
The inhibition was 2.98% (inactive).

Which inhibition does the source give for `CCOC(=O)N1CCN(C(=O)C[C@H]2C[C@@]3(C(=O)OC)C(=C[C@H](C4CCCC4)O[C@@H]3C)N(Cc3ccccc3)C2=O)CC1` here?
The inhibition was 1.98% (inactive).

Which inhibition does the source give for `CCCc1cc(=O)[nH]c(SCC(=O)Nc2ccc(C(=O)Nc3ccccc3OC)cc2)n1` here?
The inhibition was 31.1% (inactive).

Which inhibition does the source give for `CO/N=C(\C(=O)N[C@@H]1C(=O)N2C(C(=O)O)=C(COC(C)=O)CS[C@H]12)c1csc(N)n1` (stereo in doubt) here?
The inhibition was 31% (inactive) and 22.6% (inactive) and 37.5% (active).

With `O=S1(=O)c2c(cccc2N2CC[C@H](O)C2)O[C@@H]2CCN1C2` as the compound, how does the inhibition read?
The inhibition was 2.13% (inactive).

For `Cc1ccc(C(=O)Nc2ccccc2-c2ccccc2)cc1S(=O)(=O)Nc1ccccc1`, which inhibition is on record?
Its inhibition is 17.1% (inactive).

For `CCCNC(=O)Nc1ccc2c(c1)C(=O)N(C)[C@H]1CC[C@H](CC(=O)NCC3CCCCC3)O[C@@H]1CO2`, which inhibition is on record?
The inhibition was 2.13% (inactive).

With `CC(C)C[C@H](NC(=O)CC1CCCC1)C(=O)N1CCC[C@H]1C(=O)NCc1ccccc1` as the compound, how does the inhibition read?
Its inhibition is -2.39% (inactive).

For `O=C(O)C(=Cc1ccccc1[N+](=O)[O-])c1ccccc1`, which inhibition is on record?
Its inhibition is -2.74% (inactive).

Which inhibition does the source give for `CCc1ccc(-n2c(=S)sc3c(=O)n(-c4ccccc4OC)c(=S)[nH]c32)cc1` here?
The inhibition was 9% (inactive).
